Hits are enriched below; roughly 1.6% of the tested compounds scored in any of these assays.
HTR5A ag ctr – HTR5A agonism, opioid heterodimer counter-screen; P47898; HTR5A agonist assay, luminescence, cell-based; activation, % at 9.3 µM; 0.61% of 340,000 active; in the data active = activation mostly above about 9.5%, no sharp cut-off; inactive = mostly below about 7.6%;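 note: 0% = cells with vehicle only and 100% = reference agonist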
OPRM1-OPRD1 ag – agonists of human mu-delta opioid receptor heterodimerization; activation, % at 9.3 µM; P35372+P41143; AID 504326; cells, OPRM1-OPRD1 heterodimerization, luminescence; 0.3% of 340,000 active; in the data active = activation above about 18%;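 note: 0% = vehicle-treated cells and 100% = reference agonist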
HTR5A inv ctr – inverse agonist of human HTR5A in OPRM1-OPRD1 counter-screen; P47898; HTR5A cell line, luminescence, inverse agonism; inhibition, % at 9.3 µM; 0.083% of 340,000 active; in the data active = inhibition mostly above about 23%, no sharp cut-off; inactive = mostly below about 18%;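 note: 0% = cells with DMSO and 100% = no-cell wells with DMSO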
HTR2A ag – mouse HTR2A agonism via beta-arrestin recruitment; CHO-K1 mHTR2A beta-arrestin complementation, luminescence; percent of 30 µM serotonin response; P35363; activation, % at 7.6 µM; 0.66% of 360,000 active;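 active = activation above a run cutoff, the mean activation of all tested compounds plus 3 SD, cut at about 14% in these data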;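 note: 0% = plate median of compound wells and 100% = 30 µM serotonin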
Target sequence (P35363 whole entry, looked up): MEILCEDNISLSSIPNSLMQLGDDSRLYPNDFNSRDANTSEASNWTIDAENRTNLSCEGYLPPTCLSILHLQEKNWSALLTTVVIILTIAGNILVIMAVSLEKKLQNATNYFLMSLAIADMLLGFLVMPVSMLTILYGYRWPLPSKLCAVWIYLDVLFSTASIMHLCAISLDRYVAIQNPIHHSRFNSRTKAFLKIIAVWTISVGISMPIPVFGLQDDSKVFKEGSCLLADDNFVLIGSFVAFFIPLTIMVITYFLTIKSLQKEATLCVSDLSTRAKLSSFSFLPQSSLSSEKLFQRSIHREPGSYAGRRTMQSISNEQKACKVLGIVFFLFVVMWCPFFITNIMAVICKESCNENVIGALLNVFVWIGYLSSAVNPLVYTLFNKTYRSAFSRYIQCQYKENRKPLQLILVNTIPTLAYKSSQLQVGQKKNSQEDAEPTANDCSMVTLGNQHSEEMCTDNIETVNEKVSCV
MOR-DOR inv ag – mu-delta opioid heterodimer inverse agonism; P35372+P41143; cell-based MOR-DOR heterodimer luminescence; inhibition, % at 9.3 µM; 0.21% of 340,000 active; AID 504357; in the data active = inhibition above about 22%, passing the limit was not always enough;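 note: 0% = cells with DMSO and 100% = wells without cells with DMSO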
Numbers without * were called inactive; x = no result shown.

SMILES	HTR5A ag ctr	OPRM1-OPRD1 ag	HTR5A inv ctr	HTR2A ag	MOR-DOR inv ag
COc1ccc2c3c(ccc2c1)C(=O)/C(=C/O)CC3	22*	25*	-86	6	-120
CC(C)(C)c1cc(=O)[nH]c(SCc2ccccc2)n1	8	3	-21	-2	-18
Cc1cc(C)c2cc(N)c(Cl)nc2n1	x	x	x	-1	x
CC(C)C1COC(c2cccn2Cc2ccccc2Cl)=N1 (stereo not drawn)	1	5	-4	-6	-34
CC1(C(=O)O)CCCN1C(=O)c1cccc2ccccc12 (stereo not drawn)	x	x	x	-7	x
OC1CCN(c2ncnc3nc[nH]c23)CC1	1	-2	-4	6	9
COC(=O)C1=C(CS(=O)(=O)c2ccc(C)cc2)NC(=O)NC1c1ccc(OC)c(OC)c1 (stereo not drawn)	-2	-1	5	8	8
O=C(NC(Cc1nn[nH]n1)C(=O)OCc1ccccc1)OCc1ccccc1 (stereo not drawn)	x	x	x	4	x
CCOC(=O)c1c(-c2ccc(C)o2)csc1NC(=O)COC(=O)c1cccs1	11*	-1	10	-1	6
c1cc(-c2ccc(N3CCOCC3)cc2)n2ccnc2c1	x	x	x	10	x
Cc1ccc(OCC(=O)Nc2ccc3c(c2)C(=O)NC3=O)cc1	4	-3	-14	3	15
Cc1ccc(CNC(=S)Nc2ccc(NS(=O)(=O)c3ccc(C)cc3)cc2)cc1	11*	4	11	-4	-21
CCCC(C(=O)c1ccccc1)n1cncn1 (stereo not drawn)	11*	-2	-27	3	12
COC(=O)C1(C(=O)OC)C[C@H](c2cccs2)N(Cc2ccccc2OC)[C@@H]1c1ccc(F)cc1	x	x	x	-12	x
O=C(NCCc1ccncc1)Nc1ccccc1	13*	-3	-5	-2	13
COc1cc(/C=C/C(=O)OCC(=O)Nc2cc(C)c(C)cc2[N+](=O)[O-])ccc1O	11*	-2	-36	2	12
COc1ccc(N(C(=O)c2cnccn2)C(C(=O)NC2CCCCC2)c2ccc(Cl)cc2)cc1 (stereo not drawn)	1	-1	-27	5	7
O/C(=C\c1nc2ccccc2nc1/C=C(\O)c1ccccc1)c1ccccc1	-9	-14	4	-2	71*
c1ccc2c(c1)Oc1ccccc1S2	13*	-3	-52	-5	17
CCSc1cc(C)nc2ncnn12	0	-1	-22	10	7
Cc1cccc(NS(=O)(=O)c2cccc3cccnc23)n1	13*	0	-40	9	0
COc1ccc(C(C(=O)Nc2ccc(F)cc2)N2CCN(CC(=O)N3CCCC3)CC2)cc1 (stereo not drawn)	x	x	x	6	x
CCOc1cc(N2CCOCC2)c(OCC)cc1NC(=O)CN1CCC(Cc2ccccc2)CC1	12*	0	-32	0	2
Cc1ccc(S(=O)(=O)N2CC=C(C(=O)NCc3ccc(F)cc3)CC2)cc1	6	3	-16	5	-17
COc1ccc(NC(=O)COc2cccc3c2OC(C)(C)C3)c(OC)c1	13*	0	-52	-8	3
SMILES	HTR5A ag ctr	OPRM1-OPRD1 ag	HTR5A inv ctr	HTR2A ag	MOR-DOR inv ag
CCOc1ccccc1N1CCN(Cc2cn[nH]c2-c2ccc(F)cc2)CC1	14*	0	-14	1	1
C[C@H](CO)N1C[C@H](C)[C@@H](CN(C)S(=O)(=O)c2ccc(-n3cccn3)cc2)OCc2cnnn2CCCC1=O	x	x	x	6	x
COc1ccc(C(=O)CC2OC(=O)c3c2ccc(OC)c3OC)cc1 (stereo not drawn)	13*	1	-40	1	-5
Cc1ccc(S(=O)(=O)/N=C2\C=C(Nc3ccc(O)cc3)C(=O)c3ccccc32)cc1	0	16	-7	-11	-64
CNC(=S)NNC(=O)CCn1nc(C)c(Br)c1C	0	-3	4	-6	15
Cc1c(OCC(=O)NCc2ccncc2)ccc2c3c(c(=O)oc12)CCC3	12*	-4	-46	3	20
Cc1ccc(S(=O)(=O)N2CC3C(=O)C[C@@H](c4ccccc4)N(S(=O)(=O)c4ccc(CCCOCCOCCNC(=O)OC(C)(C)C)cc4)C3CC2c2ccccc2)cc1 (stereo partly drawn)	x	x	x	8	x
Cc1ccsc1C(=O)N1CCCC1(C)C(=O)NCC(C)C (stereo not drawn)	x	x	x	-1	x
O=C(COC(=O)/C=C/c1ccco1)Nc1ccccc1	-2	-2	7	3	10
COc1cc(NC(=O)Cn2nc(C(F)(F)F)c(Br)c2C)cc([N+](=O)[O-])c1	12*	10	-40	-1	-55
CCCCn1nnnc1C(c1ccccc1)N1CCN(c2ccc(C)cc2)CC1 (stereo not drawn)	x	x	x	-4	x
COc1cccc(CNC(=O)C(=O)NCC2CCCO2)c1 (stereo not drawn)	14*	2	-30	-4	-11
COc1ccc2c(c1)CC/C2=N\OC(=O)c1cccc(C)c1	14*	7	-1	-1	-33
O=C1Nc2ccccc2C1=Nc1ccc(Br)cc1	-5	-11	21	-1	55*
CC1CCN(CCCNC(=O)CCc2nnc3n(CCc4ccccc4)c(=O)c4ccccc4n23)CC1	3	-2	-7	-8	8
CCN(CC)CCNC(=O)c1ccc(NC(=O)c2cc(S(=O)(=O)N3CCCCC3)ccc2C)cc1	12*	-1	-31	-9	8
Brc1ccccc1/C=N/Nc1ccc2ccccc2n1	-2	2	-12	-5	-10
CSCC(C)N1CCC(CCC(=O)NC2CC2)CC1 (stereo not drawn)	12*	-4	9	-3	20
Cc1ccc(C(=O)N/C(=C/c2cccs2)C(=O)NCCc2c[nH]c3ccccc23)cc1	14*	-1	-24	-5	8
CCCN1C(=O)CC(Sc2ncccc2C(=O)O)C1=O (stereo not drawn)	2	-2	4	-1	10
COc1ccc(Nc2nnc(-c3ccc(N4CCOCC4)c([N+](=O)[O-])c3)c3ccccc23)cc1	-2	-1	22	31*	6
COc1ccccc1N1CCN(C(=O)c2sc3ncnc(N4CCN(c5ccccn5)CC4)c3c2C)CC1	1	0	-3	-5	1
O=C(N/N=C/c1cc(Cl)ccc1O)c1ccccc1Br	12*	5	-35	-13	-35
CC1(C)CC(=O)c2c(nc(SCC(=O)Nc3nsc(-c4ccccc4)n3)c(C#N)c2-c2ccccc2)C1	3	2	-7	-4	-13
Cc1cc(=O)oc2cc(OCC(=O)Nc3ccc(N4CCC(C)CC4)cc3)ccc12	11*	16	-36	1	-83
COc1ccc(C(=O)/C=C/C(=O)N(CC(=O)NC2CCCCC2)Cc2ccccc2)c(O)c1	5	2	-13	-5	-10
